Results as given in PubChem BioAssay (NCATS).
Results filed as inconclusive are left out. The source made the active and inactive calls. Calls follow the shape of the dose curve; as a rule, active = well fitted curve in the direction sought with a large enough effect; inconclusive = small, poorly fitted or top-dose-only effect, or another doubt; inactive = no such curve, though single readings can be large; an effect the other way counts as inactive or inconclusive.

How the values were obtained:
CRL-7250 = normal cell line; assay: Cytotoxic Profiling of Annotated Libraries Using Quantitative High-Throughput Screening (AID 1296008); conditions: Five cell lines viability, CellTiter-Glo ATP luminescence, 48-72 h; max response: active compounds read low; also: nearly all actives have a fitted effect of over 60% in size; as to max response: % is scaled to controls: 0 for no effect and ±100 for the full control effect
Procedure, shortened: (§1)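 Cytotoxicity was measured as CellTiter-Glo ATP luminescence, read after 10 min at room temperature. Compound treatment of the cells lasted 48 or 72 hr at 37 degrees Celsius in a qHTS format.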

HEK293 = assay: as above; conditions: Five cell lines viability, CellTiter-Glo ATP luminescence, 48-72 h; max response: active compounds read low
Procedure, shortened: as §1

HaCat [1] = assay: as above; conditions: Five cell lines viability, CellTiter-Glo ATP luminescence, 48-72 h; max response: active compounds read low
Procedure, shortened: as §1

KB-3-1 = assay: as above; conditions: Five cell lines viability, CellTiter-Glo ATP luminescence, 48-72 h; max response: active compounds read low
Procedure, shortened: as §1

NIH3T3 [2] = assay: as above; conditions: Five cell lines viability, CellTiter-Glo ATP luminescence, 48-72 h; max response: active compounds read low
Procedure, shortened: as §1

HACAT [3] = assay: qHTS assay to identify novel small-molecules to repurpose for Merkel cell carcinoma treatment (AID 1296009); conditions: MCC and control cell lines, CellTiter-Glo viability, 72 h; at 44.8 µM (top of the series) unless noted; also: nearly all actives have a fitted effect of over 60% in size
Procedure, shortened: (§2)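 72 hr, 37 degree celsius; NPC 8-pt / MIPE 11-pt dose response; compound pinned in DMSO; CellTiter-Glo, 10 min RT, luminescence; normalized to no-cell and DMSO controls.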

NIH3T3 [4] = assay: as above; conditions: MCC and control cell lines, CellTiter-Glo viability, 72 h; at 44.8 µM (top of the series) unless noted
Procedure, shortened: as §2

C33A = assay: Primary qHTS to identify gynecologic anti-cancer compounds using libraries of approved drugs and bioactive compounds (AID 1345084); conditions: Gynecologic cancer cell panel viability, ATPlite luminescence, 48 h; series mostly up to 57.5 µM; also: % is scaled to controls: 0 for no effect and ±100 for the full control effect; nearly all actives have a fitted effect of over 55% in size
Procedure, shortened: (§3)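 ATP-based viability (ATPlite), 1,000 cells/well, 16 h pre-incubation, 48 h compound at 37 C, 5% CO2, 15 min RT before read.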

CAOV3 = assay: as above; conditions: Gynecologic cancer cell panel viability, ATPlite luminescence, 48 h; series mostly up to 57.5 µM
Procedure, shortened: as §3

CASKI = assay: as above; conditions: Gynecologic cancer cell panel viability, ATPlite luminescence, 48 h; series mostly up to 57.5 µM
Procedure, shortened: as §3

Es-2 = assay: as above; conditions: Gynecologic cancer cell panel viability, ATPlite luminescence, 48 h; series mostly up to 57.5 µM
Procedure, shortened: as §3

HeLa = assay: as above; conditions: Gynecologic cancer cell panel viability, ATPlite luminescence, 48 h; series mostly up to 57.5 µM
Procedure, shortened: as §3

Hek293T = assay: as above; conditions: Gynecologic cancer cell panel viability, ATPlite luminescence, 48 h, control line for the selectivity index; series mostly up to 57.5 µM
Procedure, shortened: as §3

JEG-3 = assay: as above; conditions: Gynecologic cancer cell panel viability, ATPlite luminescence, 48 h; series mostly up to 57.5 µM
Procedure, shortened: as §3

OV90 = assay: as above; conditions: Gynecologic cancer cell panel viability, ATPlite luminescence, 48 h; series mostly up to 57.5 µM
Procedure, shortened: as §3

C=C(C(=O)OC)[C@]12O[C@@](C)(CC[C@@]3(O)/C(=C\C)C(=O)O[C@]3(C)C[C@@H]1OC(=O)C(CO)CN1CCCC1C(=O)O)CC2=O (stereo not given in full)
inactive: outcome (CRL-7250) | max response (HEK293) -8.55% | outcome (HaCat [1]) | outcome (KB-3-1) | outcome (NIH3T3 [2]) | outcome (HACAT [3]) inactive [at 17.4 µM] | outcome (NIH3T3 [4]) inactive [at 17.4 µM] | Potency (C33A) | Potency (CAOV3) | outcome (CASKI) | Potency (Es-2) | Potency (HeLa) | Potency (Hek293T) | Potency (JEG-3) | Potency (OV90)

COc1cc(C(CO)C(OC2OC(CO)C(O)C(O)C2O)c2ccc(O)c(OC)c2)ccc1O (stereo not given)
inactive: outcome (CRL-7250) | max response (HEK293) -2.64% | outcome (HaCat [1]) | max response (KB-3-1) 3.11% | outcome (NIH3T3 [2]) | outcome (HACAT [3]) inactive [at 17.4 µM] | outcome (NIH3T3 [4]) inactive [at 17.4 µM] | Potency (C33A) | Potency (CAOV3) | outcome (CASKI) | Potency (Es-2) | Potency (HeLa) | Potency (Hek293T) | Potency (JEG-3) | Potency (OV90)

C=C1CCC2C(C)(C(=O)O)CCCC2(C)C1CC/C(C)=C\CO (stereo not given)
inactive: max response (CRL-7250) -2.2% | max response (HEK293) -6.37% | outcome (HaCat [1]) | outcome (KB-3-1) | outcome (NIH3T3 [2]) | outcome (HACAT [3]) | outcome (NIH3T3 [4]) | Potency (C33A) | Potency (CAOV3) | outcome (CASKI) | Potency (Es-2) | Potency (HeLa) | Potency (Hek293T) | Potency (JEG-3) | Potency (OV90)

C=C1CC[C@@H]2C(C)(C)CCC[C@@]2(C)[C@@H]1CC/C(=C/C(=O)OC)COC(C)=O
inactive: max response (CRL-7250) -1.64% | max response (HEK293) -16.3% | outcome (HaCat [1]) | max response (KB-3-1) -9.17% | outcome (NIH3T3 [2]) | outcome (HACAT [3]) | outcome (NIH3T3 [4]) | Potency (C33A) | Potency (CAOV3) | outcome (CASKI) | Potency (Es-2) | Potency (HeLa) | Potency (Hek293T) | Potency (JEG-3) | Potency (OV90)

Cc1occc(=O)c1O[C@@H]1O[C@H](COC(=O)CC(C)(O)CC(=O)O)[C@@H](O)[C@H](O)[C@H]1O (stereo not given in full)
inactive: outcome (CRL-7250) | max response (HEK293) -5.53% | outcome (HaCat [1]) | outcome (KB-3-1) | outcome (NIH3T3 [2]) | outcome (HACAT [3]) inactive [at 17.4 µM] | outcome (NIH3T3 [4]) inactive [at 17.4 µM] | Potency (C33A) | Potency (CAOV3) | outcome (CASKI) | Potency (Es-2) | Potency (HeLa) | Potency (Hek293T) | Potency (JEG-3) | Potency (OV90)

COC(=O)C(CC1(O)c2ccccc2N2C(=O)C(CC(C)C)NC21)n1cnc2ccccc2c1=O (stereo not given)
inactive: outcome (CRL-7250) | max response (HEK293) -5.33% | outcome (HaCat [1]) | outcome (KB-3-1) | outcome (NIH3T3 [2]) | outcome (HACAT [3]) inactive [at 17.4 µM] | outcome (NIH3T3 [4]) inactive [at 17.4 µM] | Potency (C33A) | Potency (CAOV3) | outcome (CASKI) | Potency (Es-2) | Potency (HeLa) | Potency (Hek293T) | Potency (JEG-3) | Potency (OV90)

CC1CCC2(C(=O)O)CCC3(C)C(=CCC4C5(C)C[C@@H](O)[C@@H](O)C(C)(CO)C5CCC43C)C2C1(C)O (stereo not given in full)
inactive: max response (CRL-7250) -2.68% | max response (HEK293) -0.908% | outcome (HaCat [1]) | outcome (KB-3-1) | outcome (NIH3T3 [2]) | outcome (HACAT [3]) inactive [at 17.4 µM] | outcome (NIH3T3 [4]) inactive [at 17.4 µM] | Potency (C33A) | Potency (CAOV3) | outcome (CASKI) | Potency (Es-2) | Potency (HeLa) | Potency (Hek293T) | Potency (JEG-3) | Potency (OV90)

CC(C)C1(O)C=C2C(=O)CC3C(C)(C(=O)O)CCCC3(C)C2CC1 (stereo not given)
inactive: max response (CRL-7250) 3.97% | max response (HEK293) 0.541% | outcome (HaCat [1]) | max response (KB-3-1) -0.238% | outcome (NIH3T3 [2]) | outcome (HACAT [3]) | outcome (NIH3T3 [4]) | Potency (C33A) | Potency (CAOV3) | outcome (CASKI) | Potency (Es-2) | Potency (HeLa) | Potency (Hek293T) | Potency (JEG-3) | Potency (OV90)

C=C1CCC2C(C)(C)CC(=O)CC2(C)C1CCC(C)CCO (stereo not given)
inactive: max response (CRL-7250) -5.3% | max response (HEK293) 1.61% | outcome (HaCat [1]) | max response (KB-3-1) 0.95% | outcome (NIH3T3 [2]) | outcome (HACAT [3]) | outcome (NIH3T3 [4]) | Potency (C33A) | Potency (CAOV3) | outcome (CASKI) | Potency (Es-2) | Potency (HeLa) | Potency (Hek293T) | Potency (JEG-3) | Potency (OV90)

COc1cccc(OC)c1-c1ccc(C[C@H](NC(=O)c2c(Cl)cccc2Cl)C(=O)O)cc1
inactive: max response (CRL-7250) 1.89% | max response (HEK293) -9.99% | outcome (HaCat [1]) | outcome (KB-3-1) | outcome (NIH3T3 [2]) | outcome (HACAT [3]) | outcome (NIH3T3 [4]) | Potency (C33A) | Potency (CAOV3) | outcome (CASKI) | Potency (Es-2) | Potency (HeLa) | Potency (Hek293T) | Potency (JEG-3) | Potency (OV90)

C=C1[C@H]2CCC3[C@]4(C)CCC[C@@](C)(C(=O)O)C4CC[C@]3(C2)[C@H]1OC(C)=O (stereo not given in full)
inactive: max response (CRL-7250) -1.83% | max response (HEK293) 3.77% | outcome (HaCat [1]) | outcome (KB-3-1) | outcome (NIH3T3 [2]) | outcome (HACAT [3]) | outcome (NIH3T3 [4]) | Potency (C33A) | Potency (CAOV3) | outcome (CASKI) | Potency (Es-2) | Potency (HeLa) | Potency (Hek293T) | Potency (JEG-3) | Potency (OV90)
